FUS yeast rescue = suppressors of FUS proteinopathy in yeast; actives 0.24% (n = 390,000); S. cerevisiae FUS-expressing, growth rescue, OD600, 24 h; Potency, µM (doses to about 76.6 µM), hits mostly activators;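 also: plate controls were DMSO vehicle for no effect and reference control for full effect; nearly all actives have a fitted effect of over 55% in size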
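Absorbance at 600 nm, taken 24hr after compound addition, measured rescue of FUS-yeast growth at 30C. Induction used 2% galactose with seeding at OD 0.005. Controls: CP55940 from 92uM final, DMSO only.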
Mito fusion act = inhibitors of mitochondrial division or activators of mitochondrial fusion | AID 485298 | Potency, µM (top dose mostly 46.1 µM), for inactives: at the highest dose growth rescue (activation), most hits filed as activators | S. cerevisiae fusion-defective mutant growth rescue, CellTiterGlo 48 h | actives 0.23% (n = 320,000); also: % of control where 0% means no effect; nearly all actives have a fitted effect of over 45% in size
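Compounds are tested for their ability to restore growth of mitochondrial fusion-defective yeast strains at non-permissive 37C in YPEG medium over 48 hours. Viability is quantified by luciferase luminescence.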
12-LOX inh = ALOX12 (human) lipoxygenase inhibition | P18054 | purified 12hLO, xylenol orange hydroperoxide absorbance | Potency, µM (top dose mostly 108 µM), for the others: top-dose activity change, negative = inhibition, actives largely listed as inhibitors | actives 1.1% (n = 580,000) | AID 1671190; also: % is scaled to controls: 0 for no effect and ±100 for the full control effect
Target sequence (P18054 whole entry, looked up): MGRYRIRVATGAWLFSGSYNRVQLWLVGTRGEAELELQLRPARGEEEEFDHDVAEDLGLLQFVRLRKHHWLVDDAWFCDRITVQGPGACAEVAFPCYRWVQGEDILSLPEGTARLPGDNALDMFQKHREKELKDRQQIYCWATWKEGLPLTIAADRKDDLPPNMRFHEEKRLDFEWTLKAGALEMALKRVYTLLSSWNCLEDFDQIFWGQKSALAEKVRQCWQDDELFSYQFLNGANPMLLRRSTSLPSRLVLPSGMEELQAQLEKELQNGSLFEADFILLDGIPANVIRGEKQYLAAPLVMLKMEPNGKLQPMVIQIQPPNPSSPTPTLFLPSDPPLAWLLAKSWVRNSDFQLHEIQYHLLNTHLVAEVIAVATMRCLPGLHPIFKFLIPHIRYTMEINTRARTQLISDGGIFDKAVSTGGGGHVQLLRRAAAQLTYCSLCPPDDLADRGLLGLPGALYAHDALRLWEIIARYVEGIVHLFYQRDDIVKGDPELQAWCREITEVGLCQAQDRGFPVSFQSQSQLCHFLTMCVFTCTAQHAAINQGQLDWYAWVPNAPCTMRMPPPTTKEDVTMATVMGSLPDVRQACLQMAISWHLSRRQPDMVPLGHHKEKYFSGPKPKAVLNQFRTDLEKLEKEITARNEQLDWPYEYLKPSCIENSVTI
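Purified human 12hLO (150 nM final) in 25 mM Hepes, 0.01% Triton X-100, pH 7.0 was preincubated 15 min at room temperature with compound. Then 40 uM arachidonic acid was added, 30 min. Hydroperoxide was read by Fe-XO absorbance ratio 573/405 nm.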
gsp ag = agonists of gsp mutant (McCune-Albright syndrome); gsp mutant cells, cAMP HTRF, 30 min; Potency, µM (highest dose often 76.9 µM), without a hit: at the highest dose activation (cAMP increase), hits mostly activators; actives 0.13% (n = 340,000); active = well fitted activation curve with a large enough effect; inconclusive = small, poorly fitted or top-dose-only effect, or another doubt; inactive = no such curve, though single readings can be large or run the other way; cell line not stated here;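 also: phosphodiesterase inhibitor Ro 20-1724 added with compounds to block cAMP breakdown; nearly all actives have a fitted effect of over 60% in size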
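Cells stably selected in G418 were plated at 2000/well, grown 16-24 hr, then given compounds in DMSO with the PDE inhibitor […] (300 uM solution added) for 30 min at 37C; cAMP was read by HTRF.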
gsp antagonist = antagonists of gsp mutant (McCune-Albright syndrome); actives 0.4% (n = 340,000); Potency, µM (series often up to 76.9 µM), for inactives: top-dose activity change, negative = inhibition, most hits filed as inhibitors; AID 624288; gsp-mutant cells, cAMP HTRF, 30 min; calls by dose curve; cell line not stated here;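 also: intracellular cAMP measured with PDE inhibitor Ro 20-1724 present during compound exposure; % is scaled to controls: 0 for no effect and ±100 for the full control effect; nearly all actives have a fitted effect of over 65% in size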
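Measurement of cellular cAMP by homogeneous time-resolved fluorescence following a 30 min compound exposure at 37C. The PDE inhibitor […] was present throughout; the assay buffer was DPBS with 0.05% BSA and 0.005% Tween 20.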
Numbers without * were called inactive; i = inactive; ? = inconclusive; . = not tested or not shown; ! = not active in a repeat; [ ] = another dose, or the depositor's remark. Only some compounds are listed: those with a hit (about 1.6% of all), similar ones and a draw of the others. Unless noted, calls follow the shape of the dose curve; as a rule, active = well fitted curve in the direction sought with a large enough effect; inconclusive = small, poorly fitted or top-dose-only effect, or another doubt; inactive = no such curve, though single readings can be large; an effect the other way counts as inactive or inconclusive. Potency is read from the fitted curve at half-maximal effect.

SMILES	FUS yeast rescue	Mito fusion act	12-LOX inh	gsp ag	gsp antagonist
COc1ccc(C(c2nnnn2C2CCCCC2)N2CCN(c3ccc(OC)cc3)CC2)cc1 (stereo not given)	?	?	2%	22%	-8%
CCc1ccc2oc(C(=O)Nc3ccc(S(=O)(=O)Nc4cc(C)nc(C)n4)cc3)cc(=O)c2c1	.	.	18µM*	.	.
CN(Cc1nccn1C)C(=O)c1cc(COc2cccc(C(F)(F)F)c2)on1	i	-7%	1%	2%	5%
CCCCn1c(SCC(=O)Nc2cc(NC(=O)c3ccco3)ccc2C)nc2ccccc2c1=O	32µM*	4%	-25%	1%	-14%
CC(C)(c1cc(Br)c(O)c(Br)c1)c1cc(Br)c(O)c(Br)c1	i	-28%	45µM*	.	3%
CCNCc1ccc(-c2ccccc2)o1	.	.	16µM*!	.	.
CN(Cc1ccccc1)S(=O)(=O)c1ccc(NS(C)(=O)=O)cc1	i	-1%	18%	9%	-16%
Cc1ccc(C2CCCN2S(=O)(=O)c2ccc(C)cc2)cc1 (stereo not given)	.	.	13%	.	.
COc1cc(NC(=S)N2CCC(C(O)(c3ccccc3)c3ccccc3)CC2)cc(OC)c1	i	4%	40µM*	-32%	-19%
Cc1nn2c(c1-c1ccccc1C(C)C)N(CCC(C)C)CCC2	.	.	50µM*	.	.
COCCCNc1nc2ccccc2nc1NS(=O)(=O)c1cc(Cl)ccc1Cl	i	32%	40µM*	-12%	?
c1ccc(-c2cn3c(n2)CCC3)cc1	i	-3%	-2%	1%	-3%
CC(=O)C1=C(C)N(Cc2ccc(Br)cc2)C(=S)NC1c1cccc(F)c1 (stereo not given)	.	.	45µM*	.	.
Cc1ccc(C(=O)N2CCC3(CC2)NC(=O)N(c2cccc(Cl)c2)N3)c(C)c1	.	.	1.4µM*	.	.
Cc1cc(NC(=O)CCc2ccsc2)ccc1N1CCCC1=O	.	.	13%	.	.
CCn1nc(C(=O)Nc2nc(-c3cccs3)cs2)c2ccccc2c1=O	.	.	-28%	.	.
Cc1cc(C)n(CC(=O)N2CCOCC(CO)C2)c(=O)n1 (stereo not given)	.	.	16%	.	.
Cc1ccc2nc(-c3cc(NC(=O)C(C)C)ccc3Cl)oc2c1	.	.	11%	.	.
CN1CCN(CC(=O)N2CCNC(=O)C2CC(=O)Nc2ccc(Br)cc2)CC1 (stereo not given)	.	.	4%	.	.
CCN(C(=O)c1cc2sc3ccccc3c2s1)c1ccccc1	.	.	7.9µM*	.	.
CCCCn1c(-c2csc(CC)c2)n[nH]c1=S	i	0%	50µM*	?	10%
CC(C)C(NC(=O)COc1ccc2ccccc2c1)C(=O)N/N=C/C=C/c1ccccc1 (stereo not given)	i	2%	8.9µM*	14%	1%
O=C(CSc1nc2ccccc2n1CCc1ccccc1)c1ccc(O)c(O)c1	?	-3%	25µM*	-12%[15.4 µM]	-5%
COc1cccc(N2C(=O)NC(=NC3CCCC3)C23CCCN(CC2CCCCC2)C3)c1 (stereo not given)	.	.	79µM*	.	.
Cc1ccc(-c2nnc(N3CCN(C(=O)c4cccs4)CC3)c3ccccc23)cc1	i	11%	?	-12%	45µM*
SMILES	FUS yeast rescue	Mito fusion act	12-LOX inh	gsp ag	gsp antagonist
CC(C)C[C@H](NC(=O)c1nc[nH]c1C(=O)NC(c1ccccc1)c1ccccc1)C(=O)OC(C)(C)C	14µM*	7%	-4%	-64%	-20%
COc1ccc(CNC(=O)COc2ncnc3c(Cl)cc(Cl)cc23)cc1	.	.	-4%	.	.
CCCc1noc(-c2ccn3c(CNC(=O)c4ccc(C)c(F)c4)nnc3c2)n1	.	.	50µM*	.	.
Cn1nc(-c2ccc(OCC(=O)NC3CCCCC3)cc2)c2ccccc2c1=O	.	.	4%	.	.
Cc1nc(SCCc2nc3ccccc3[nH]2)c2oc3ccccc3c2n1	i	.	14µM*	.	.
Cc1ccc(C(=O)NC(=S)NNC(=O)COc2ccccc2C)cc1	i	-13%	-26%	3%[15.4 µM]	-19%
CNC(=O)CNC(=O)c1cccc(Br)c1	.	.	11%	.	.

From PubChem
